PubChem BioAssay AID686979 (National Center for Advancing Translational Sciences (NCATS), 2013)
About 50,000 (12%) of roughly 420,000 compounds were called active. Not shown: some 26% with an inconclusive outcome. This is one part of a sample in which actives are shown more often than they occur. Values without a mark were called inactive. Calls follow the shape of the dose curve; as a rule, active = well fitted inhibition curve with a large enough effect; inconclusive = small, poorly fitted or top-dose-only effect; inactive = flat fitted curve, though single readings scatter.

Experiment: qHTS for Inhibitors of human tyrosyl-DNA phosphodiesterase 1 (TDP1): qHTS in cells in presence of CPT; also: nearly all actives have a fitted effect of over 55% in size
Settings: chicken DT40 Tdp1-/-;hTDP1 cells + 20 nM CPT, ATP luminescence, 48 h; series mostly up to 46.2 µM; activity change, negative = growth inhibition: at the top concentration
Outline: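 Chicken DT40 Tdp1-/- cells stably complemented with human TDP1 were seeded at 400 cells/well in medium containing 20 nM camptothecin, exposed to pin-transferred compounds, and grown at 37 °C for at least 48 hr. Viability was read as ATP luminescence.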
% is scaled to controls: 0 for no effect and ±100 for the full control effect; potency is read from the fitted curve at half-maximal effect.

| Compound | activity change, negative = growth inhibition [%] | Potency |
| --- | --- | --- |
| CCc1ccc2c(c1)C1(NN=C(c3ccccc3)S1)C(=O)N2 (configuration not stated) |  | 2.91 µM (active) |
| O=C(COC(=O)c1cc(-c2cccs2)nn1-c1ccccc1)Nc1cc([N+](=O)[O-])ccc1Cl | 8.85 |  |
| CC1(C)C2CCC13CS(=O)(=O)NC3C2 (configuration not stated) | -17.6 |  |
| COc1cccc(-c2nnc(NC(=O)c3ccc(S(=O)(=O)N(CC(C)C)CC(C)C)cc3)o2)c1 |  | 3.66 µM (active) |
| C[C@H](CO)N1C[C@H](C)[C@@H](CN(C)C(=O)Nc2ccc3c(c2)OCO3)Oc2c(cccc2N(C)C)C1=O | -18.9 |  |
| COc1ccc(CNC(=O)C2CCN(S(=O)(=O)c3ccc(SC)cc3)CC2)cc1 | -19.3 |  |
| COc1ccc(N=C(C)c2sc3ccccc3c2O)cc1 | 3.55 |  |
| OCC1(Cc2ccccc2C(F)(F)F)CCN(Cc2cccc3cnccc23)CC1 | -4.82 |  |
| Cc1ccc(SCc2c(C(=O)N/N=C/C3CC=CCC3)nnn2-c2nonc2N)cc1 (configuration not stated) | -6.45 |  |
| CN1C(C(=O)NCC2CC2)CC2Cn3c(nc4ccccc43)C21 (configuration not stated) | -23.8 |  |
| O=C(OCc1cn([C@@H]2C[C@H](c3ccc(Cl)cc3)N(Cc3cccs3)C[C@H]2O)nn1)c1ccccc1 | -3.26 |  |
| COc1ccc(Cl)cc1NC(=O)CSc1nc(-c2cccs2)cc(C(F)(F)F)n1 |  | 23.1 µM (active) |
| CSc1n[nH]c(-c2ccco2)n1 | 2.51 |  |
| Cc1nnc(-c2ccc(Oc3ccc(C)c(C)c3)c([N+](=O)[O-])c2)o1 |  | 16.4 µM (active) |
| COc1ccc(-c2nnc(SCc3cccnc3)o2)cc1 | -2.9 |  |
| O=c1c2ccccc2nc(CSc2nnnn2-c2ccccc2)n1-c1ccccc1 | -15.2 |  |
| Cc1ccc(NS(=O)(=O)c2ccc(C(C)(C)C)cc2)cn1 | -4.37 |  |
| CN(Cc1ccc(F)cc1)C(=O)CN1C(=O)c2ccccc2S1(=O)=O | 6.12 |  |
| O=C(NCCN1CCOCC1)C1CCN(S(=O)(=O)c2ccccc2)CC1 | 13.8 |  |
| COc1cccc(CNC(=O)CN2C(=O)CCc3cc(S(=O)(=O)N4CCOCC4)ccc32)c1 | -11.3 |  |
| Cc1oc2c(C)c3oc(=O)c(CC(=O)N[C@@H](CC(C)C)C(=O)N[C@@H](Cc4ccccc4)C(=O)O)c(C)c3cc2c1C | 0.481 |  |
| CN(C)CCCNC(=S)N1CCC(c2nc3ccccc3[nH]2)CC1 | 0.871 |  |
| CN(C)C(CNC(=O)c1cccc(S(=O)(=O)Nc2ccc(Br)cc2)c1)c1ccco1 (configuration not stated) | 4.66 |  |
| COC(=O)c1cc(C(=O)CSc2nc(C)cc(C)n2)ccc1O | -20.2 |  |
| COC(=O)C1(C(=O)OC)C/C=C\CN(S(=O)(=O)c2ccccc2[N+](=O)[O-])CCC1 | -27.1 |  |
| C=CCn1c(SCc2c(C)noc2C)nc2sc3c(c2c1=O)CCC(C)C3 (configuration not stated) |  | 14.6 µM (active) |

| Compound | activity change, negative = growth inhibition [%] | Potency |
| --- | --- | --- |
| O=C(COC(=O)COc1cc(Cl)c(Cl)cc1Cl)NC1CC1 | -17.8 |  |
| Cc1ccc(CSc2oc(-c3cccs3)nc2S(=O)(=O)c2ccc(C)cc2)cc1 |  | 13 µM (active) |
| COc1cccc2sc(NNC(=O)c3nc4ccccc4s3)nc12 |  | 5.17 µM (active) |
| O=C(CN1C(=O)CC(c2ccccc2)S(=O)(=O)c2ccccc21)NC1CCCC1 (configuration not stated) | -12.7 |  |
| COc1ccc(N2CCN(S(=O)(=O)c3cc(Br)cnc3N)CC2)cc1 | 20.1 |  |
| O=C(CC1C(=O)NCCN1CC(c1ccccc1)c1ccccc1)NCC1CCOCC1 (configuration not stated) | -13 |  |
| COCCCNC(=O)CCc1nc2cccnc2n1Cc1ccc(OC)cc1 | -3.73 |  |
| S=C(NNC(=S)NC1CC2CCC1C2)NC1CC2C=CC1C2 (configuration not stated) | -28.8 |  |
| Cc1ccc(NC(=O)CSc2nc3c([nH]c4ccccc43)c(=O)n2-c2ccccc2)cc1Cl |  | 11.6 µM (active) |
| Cc1ccc(NC(=O)Nc2sc3nc4n(c(=O)c3c2C)CCC(C)CC4)c(Cl)c1 (configuration not stated) |  | 11.6 µM (active) |
| CC(C)c1ccc(NC(=O)C2CCCN(S(=O)(=O)c3cccnc3)C2)cc1 (configuration not stated) |  | 16.4 µM (active) |
| CCOc1ccc(S(=O)(=O)NCCC(=O)NNC(=O)c2ccc(F)cc2)cc1 | -15.8 |  |
| COc1ccc(NC(=O)COC(=O)Cn2c(C)nc3ccccc32)cc1OC | -1.04 |  |
| Cc1ccc(NC(=O)CSc2nnc(CNC(=O)c3ccccc3F)o2)cc1Cl | -18 |  |
| N#Cc1ccc(C(=O)Nc2nc(-c3cccs3)c(C(=O)C(F)(F)F)s2)cc1 |  | 1.64 µM (active) |
| Cc1cnc(NC(=O)CSc2nnc(-c3ccccc3)n2Cc2ccccc2)s1 | -13.7 |  |
| Cc1ccc(CNC(=O)CSc2c(C)cnc3c2c(=O)n(C)c(=O)n3C)cc1 | 2.07 |  |
| O=C1CC(c2ccccc2)C(=O)N2C(=O)CC(c3ccccc3)C(=O)N12 (configuration not stated) | 22.6 |  |
| CC(=O)N1CC[n+]2c(-c3ccc([N+](=O)[O-])cc3)csc21 |  | 18.4 µM (active) |
| O=C(CCC1N=C2c3ccccc3N=C(SCc3ccccc3F)N2C1=O)NCCc1ccccc1 (configuration not stated) | -5.14 |  |
| COc1cc(-c2n[nH]c(=S)n2Cc2ccccc2)cc(OC)c1OC | 0.202 |  |
| CCCCNC(=O)C1(O)c2ccccc2NC(=O)N1c1ccc(Cl)cc1 (configuration not stated) | 14.6 |  |
| CCOC(=O)c1cc(-c2ccccc2)n(-c2cccc(C(=O)Nc3cc(OC)cc(OC)c3)c2)c1C | -5.9 |  |
| O=C(CCCN1C(=O)c2ccccc2C1=O)Oc1ccc(Cl)cc1 | 1.06 |  |
| Cc1ccc(-c2ccc(/C=N/NC(=O)CN3CCOCC3)o2)cc1[N+](=O)[O-] |  | 23.1 µM (active) |
| COc1cc(/C=C/C(=O)OCC(=O)NC2CC2)cc(OC)c1OC | 4.67 |  |
